Source: PubChem BioAssay (National Center for Advancing Translational Sciences (NCATS))
Most compounds without a hit are left out; they make up all but 6.2% or so of the library.
VP16 counter – Gal4-VP16 reporter inhibition counter-screen | Drosophila S2 Gal4-VP16 UAS-luciferase, luminescence, 20 h | Potency, µM (titrated, usually from 53.6 µM), without a hit: at the top dose activity, negative = inhibition, most hits filed as inhibitors | actives 3.5% (n = 310,000);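 note: Gal4-VP16 expression switched on by copper sulfate through the metallothionein promoter; nearly all actives have a fitted effect of over 50% in size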
RORg inh – blocks mouse ROR gamma transcriptional activity; actives 5.4% (n = 310,000); AID 2551; Potency, µM (top dose mostly 53.6 µM), for the others: at the highest dose activity change, negative = inhibition, most hits filed as inhibitors; Drosophila S2 Gal4-RORgamma UAS-luciferase reporter, 20 h; note: nearly all actives have a fitted effect of over 60% in size
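Stable Schneider cell line, Gal4 DNA-binding domain fused to ROR gamma, UAS-luciferase. Cmpd 1 hr RT → CuSO4 700 uM final → 20 hr RT → luciferase reagent 10 min → luminescence.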
Luc counter – blocks Kinase-Glo luciferase, a counter-screen artifact. Potency, µM (doses to about 38.3 µM), for inactives: at the top dose activity change, negative = inhibition, most hits filed as inhibitors. Kinase-Glo luciferase, ATP luminescence, 8 min. actives 0.28% (n = 200,000). AID 1379; note: nearly all actives have a fitted effect of over 60% in size
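Inhibition of Kinase-Glo luciferase light generation was assessed at 10 uM ATP in pH 7.2 imidazole buffer, with luminescence measured after eight minutes at ambient temperature.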
* marks the source's active call; other numbers are inactive results; [ ] = remark or other dose. Calls come from the whole dose curve; as a rule, active = well fitted curve in the direction sought with a large enough effect; inconclusive = small, poorly fitted or top-dose-only effect, or another doubt; inactive = no such curve, though single readings can be large; an effect the other way counts as inactive or inconclusive. % is set by controls: 0 for no effect and ±100 for the full control effect; potency is the fitted concentration of half-maximal effect.

Screening CC1=CC(C)(C)NC(=S)N1c1cccc(C)c1 returned VP16 counter 11µM*, RORg inh 4.5µM* and Luc counter -2%.
CC(=O)Nc1ccc(C(=O)Nc2ccc(S(=O)(=O)N3CCCCC3)cc2)cc1 was read as VP16 counter -1% and RORg inh 9%.
Screening O=C(N/N=C/c1cccc(Br)c1)c1ccc(Br)cc1 returned VP16 counter 1%, RORg inh inconclusive and Luc counter 1%.
For Cc1ccc(C)c(NC2=NS(=O)(=O)c3ccccc32)c1 the results were VP16 counter 2%, RORg inh -8% and Luc counter -4%.
Screening CN(C)c1ccc(-c2cncnc2NCCc2cnc[nH]2)cc1 returned VP16 counter 3% and RORg inh -10%.
CCSc1cc(C)nc2c(-c3ccccc3)c(C)nn12 was read as VP16 counter 19%, RORg inh 0% and Luc counter -2%.
For Cc1ccc2nc(C)cc(Nc3ccc([N+](=O)[O-])cc3)c2c1 the results were VP16 counter 5µM*, RORg inh 7.1µM* and Luc counter -1%.
C=CCn1c(SCC(=O)NC2CCS(=O)(=O)C2)nnc1-c1cc2c(s1)CCC(CC)C2 (stereo unspecified) was read as VP16 counter 16%, RORg inh inconclusive and Luc counter 3%.
For Clc1ccc(C[n+]2cc(-c3ccccc3)n3c2CCC3)cc1Cl the results were VP16 counter -8%, RORg inh 18% and Luc counter 5%.
For O=C(COC(=O)CNC(=O)c1ccco1)NCc1ccc(F)cc1 the results were VP16 counter -8%, RORg inh 0% and Luc counter 2%.
For C/C=C/c1ccc(OCC(O)CN(C)Cc2ccc(SC)cc2)c(OC)c1 (stereo unspecified) the results were VP16 counter -10% and RORg inh -20%.
`COc1cccc(CN(C)C(=O)CNC(=O)c2ccc(-c3ccccc3)cc2)c1OC` gave VP16 counter 2% and RORg inh inconclusive.
`C(=N\Nc1nc2ccccc2[nH]1)/c1ccc2ncccc2c1` gave VP16 counter -28% and RORg inh -44%.
CCOc1cccc(C(=O)NC(=S)Nc2cccnc2)c1 was read as VP16 counter inconclusive, RORg inh 14µM* and Luc counter 0%.
`Cc1cc(C)c(NC(=O)COc2nc3ccccc3nc2C)c(C)c1` gave VP16 counter -9%, RORg inh -16% and Luc counter -2%.
NC(=O)c1sc2nc(-c3ccccc3)ccc2c1N was read as VP16 counter -9% and RORg inh inconclusive.
CCOC(=O)C1=C(C)NC(=S)NC1c1ccsc1 (stereo unspecified) was read as VP16 counter inconclusive, RORg inh 11µM* and Luc counter 1%.
For Fc1ccccc1/C=N/n1c(COc2ccccc2)n[nH]c1=S the results were VP16 counter inconclusive and RORg inh 6.3µM*.
`O=C(c1ccc(CSc2nc3ccncc3[nH]2)cc1)N1CCN(c2cccc(Cl)c2)CC1` gave VP16 counter 11µM*, RORg inh inconclusive and Luc counter -5%.
Cc1ccc(O)c2ncccc12 was read as VP16 counter 8.9µM* and RORg inh 5µM*.
For COn1c(-n2nc(C)cc2C)nc2ccccc2c1=O the results were VP16 counter 7.1µM*, RORg inh 7.9µM* and Luc counter -4%.
S=C(Nc1ccc(Cl)cc1)NC1CC2CCC(C1)N2Cc1ccccc1 (stereo unspecified) was read as VP16 counter inconclusive and RORg inh 4µM*.
Screening O=C(NNC(=S)NC(=O)c1ccccc1[N+](=O)[O-])c1ccccc1 returned VP16 counter 7%, RORg inh 15% and Luc counter 4%.
For N#CCCn1c(=O)cnc2cnc(Oc3ccccc3)nc21 the results were VP16 counter -6% and RORg inh 2%.
`N#C/C(=C(/O)COC(=O)c1cccnc1Cl)c1nc2ccccc2[nH]1` gave VP16 counter inconclusive, RORg inh 7.9µM* and Luc counter 1%.
O=C(Nc1ccccn1)c1ccc2c(c1)OCO2 was read as VP16 counter inconclusive, RORg inh -40% and Luc counter 11µM*.
For COc1ccc(OC)c(S(=O)(=O)N2CCN(c3ccccc3)CC2)c1 the results were VP16 counter 4% and RORg inh 2%.
Screening CC(=O)c1c(N2CCN(Cc3ccccc3)CC2)nc(=S)n(-c2ccccc2)c1C returned VP16 counter 4%, RORg inh 0% and Luc counter -3%.
COC(=O)Nc1ccc(S(=O)(=O)N2CCCc3ccccc32)cc1 was read as VP16 counter -7%, RORg inh -19% and Luc counter 3%.
